PubChem BioAssay (Tox21)
Active and inactive are the calls of the source. Unless noted, calls follow the shape of the dose curve; as a rule, active = well fitted curve in the direction sought with a large enough effect in the repeat runs; inconclusive = weak or mixed curves; inactive = no such curve, though single readings can be large; an effect the other way counts as inactive or inconclusive.

Legend:
[1] = qHTS assay to identify small molecule antagonists of the thyroid receptor (TR) signaling pathway (AID 743065); also: nearly all actives have a fitted effect of over 55% in size; also: potency is read from the fitted curve at half-maximal effect
Summary of the method: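 GH3.TRE-Luc rat pituitary cells carrying two TR response elements driving luciferase were plated for 4 h, given compound plus 1 nM T3 (final), and incubated 23.5 h at 37 C. ONE-Glo luminescence measured reporter inhibition; CellTiter-Fluor fluorescence tracked cytotoxicity.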

[2] = tested on: thyroid hormone receptor (rat, GH3 cells); assay: qHTS assay to identify small molecule agonists of the thyroid receptor (TR) signaling pathway (AID 743066; calls by dose curve)
[3] = qHTS assay to identify small molecule antagonists of the estrogen receptor alpha (ER-alpha) signaling pathway - cell viability counter screen (AID 743074; calls by dose curve; also: nearly all actives have a fitted effect of over 45% in size)
[4] = molecular target: Estrogen receptor (Homo sapiens) (UniProt P03372); assay: qHTS assay to identify small molecule agonists of the estrogen receptor alpha (ER-alpha) signaling pathway using the BG1 cell line (AID 743079); also: nearly all actives have a fitted effect of over 20% in size; also: potency is read from the fitted curve at half-maximal effect
Aromatase (Homo sapiens) = Aromatase (Homo sapiens) (UniProt P11511); assay: qHTS assay to identify aromatase inhibitors (AID 743083); also: nearly all actives have a fitted effect of over 55% in size; also: potency is read from the fitted curve at half-maximal effect
[5] = qHTS assay to identify small molecule antagonists of the thyroid receptor (TR) signaling pathway - cell viability counter screen (AID 743064); also: nearly all actives have a fitted effect of over 50% in size
Summary of the method: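 Fluorescence from CellTiter-Fluor, added after 23.5 h exposure at 37 °C, reported viability of GH3.TRE-Luc cells co-treated with compound and 1 nM T3. Measured in the same wells as the luciferase TR readout.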

[6] = qHTS assay to identify small molecule antagonists of the estrogen receptor alpha (ER-alpha) signaling pathway using the BG1 cell line - cell viability counter screen (AID 743081);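 also: compound given together with 17beta-estradiol as the ER stimulus; series mostly up to about 70 µM; nearly all actives have a fitted effect of over 45% in size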
[7] = qHTS assay to identify aromatase inhibitors - cell viability counter screen (AID 743084);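 also: cells stimulated with testosterone during compound exposure; nearly all actives have a fitted effect of over 55% in size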; also: potency is read from the fitted curve at half-maximal effect
[8] = molecular target: Aryl hydrocarbon receptor (Homo sapiens) (UniProt P35869); assay: qHTS assay to identify small molecule that activate the aryl hydrocarbon receptor (AhR) signaling pathway (AID 743085);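 also: HG2L7.5c1 human HepG2 liver cells with stably integrated DRE-driven firefly reporter; series mostly up to about 70 µM; nearly all actives have a fitted effect of over 15% in size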
Summary of the method: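 Cell line HG2L7.5c1 (human hepatoma, 20× DRE-luc). Plated, 5 h 37C, compound/DMSO added, 24 h 37C. CellTiter-Fluor 30 min 37C → fluorescence; then ONE-Glo 30 min RT → luminescence.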

[9] = qHTS assay to identify small molecule that activate the aryl hydrocarbon receptor (AhR) signaling pathway - cell viability counter screen (AID 743086); also: nearly all actives have a fitted effect of over 45% in size; also: potency is read from the fitted curve at half-maximal effect
Summary of the method: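 HepG2-AhR-luc (HG2L7.5c1) cells, 4000/well, were preincubated 5 h at 37C, exposed to compound in qHTS format for 24 hr at 37C, then given CellTiter-Fluor for 30 min; viability was read as fluorescence in the reporter wells.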

[10] = molecular target: Peroxisome proliferator-activated receptor gamma (Homo sapiens) (UniProt P37231); assay: qHTS assay to identify small molecule agonists of the peroxisome proliferator-activated receptor gamma (PPARg) signaling pathway (AID 743094; active = well fitted activation curve with a large enough effect in the signal ratio in the repeat runs, not every such curve was filed as active; inconclusive = weak or mixed curves, or effect the other way; inactive = no such curve, though single readings can be large or run the other way; the % refers to the signal ratio; also: potency is read from the fitted curve at half-maximal effect)
Summary of the method: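 Reporter activation was scored by fluorescence of cleaved LiveBLAzer B/G substrate (1 h, room temperature) in PPARg-bla HEK293H cells previously treated 17 h at 37C with DMSO-dissolved compounds.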

[11] = molecular target: Estrogen receptor (Homo sapiens) (UniProt P03372); assay: qHTS assay to identify small molecule antagonists of the estrogen receptor alpha (ER-alpha) signaling pathway (AID 743069; active = well fitted curve in the direction sought with a large enough effect in the signal ratio in the repeat runs, not every such curve was filed as active; inconclusive = weak or mixed curves, or effect the other way; inactive = no such curve, though single readings can be large or run the other way; the % refers to the signal ratio; also: potency is read from the fitted curve at half-maximal effect)
Summary of the method: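 Screening used a UAS-driven beta-lactamase reporter integrated into HEK293 cells expressing ER-alpha, stimulated with 17beta-estradiol alongside test compounds over 18 hr at 37C; signal came from LiveBLAzer B/G FRET fluorescence.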

[12] = molecular target: Estrogen receptor (Homo sapiens) (UniProt P03372); assay: qHTS assay to identify small molecule agonists of the estrogen receptor alpha (ER-alpha) signaling pathway (AID 743075; calls by dose curve)
[13] = qHTS assay to identify small molecule antagonists of the estrogen receptor alpha (ER-alpha) signaling pathway using the BG1 cell line (AID 743080; calls by dose curve;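 also: BG1 cells stimulated with 17beta-estradiol alongside compound; series mostly up to about 70 µM; nearly all actives have a fitted effect of over 25% in size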)
Summary of the method: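 Quantitative HTS on the Tox21 10K library: BG1 cells with endogenous ER-alpha and ERE-luciferase reporter, 17beta-estradiol stimulation, 21.5 h compound exposure, luminescence endpoint with parallel fluorescence cytotoxicity counter-read.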

[14] = qHTS assay to identify small molecule antagonists of the peroxisome proliferator-activated receptor gamma (PPARg) signaling pathway - cell viability counter screen (AID 743194); also: nearly all actives have a fitted effect of over 55% in size
Summary of the method: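 PPARg-UAS-bla HEK293H cells were plated, rested 5 h at 37 C, then treated with compounds plus rosiglitazone (50 nM final) for 17 h at 37 C; viability was then read by CellTiter-Glo luminescence after 30 min at room temperature.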

[15] = qHTS assay for small molecule agonists of the antioxidant response element (ARE) signaling pathway - cell viability counter screen (AID 743203; calls by dose curve; also: nearly all actives have a fitted effect of over 55% in size)
Summary of the method: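 Viability counter screen: stably transfected ARE-bla HepG2 line, 16 hrs compound exposure at 37C/5% CO2, ATP-based CellTiter-Glo luminescence measured in the reporter wells.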

[16] = qHTS assay for small molecule activators of the heat shock response signaling pathway - cell viability counter screen (AID 743209); also: nearly all actives have a fitted effect of over 50% in size; also: potency is read from the fitted curve at half-maximal effect
Summary of the method: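 Viability of HSE-bla HeLa cells is measured with CellTiter-Glo in the wells already used for the reporter read. Compound exposure lasts 5 h at 37 C, and luminescence is read after 30 min at room temperature.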

[17] = qHTS assay for small molecule agonists of the antioxidant response element (ARE) signaling pathway (AID 743202; active = well fitted activation curve with a large enough effect in the signal ratio in the repeat runs, not every such curve was filed as active; inconclusive = weak or mixed curves, or effect the other way; inactive = no such curve, though single readings can be large or run the other way; the % refers to the signal ratio)
Summary of the method: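 Steps: seed ARE-bla HepG2 cells (2,000/well); incubate 5 h at 37 C; add compounds by pin tool; incubate 16 h at 37 C; add FRET substrate; read fluorescence after 2 h at RT.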

Measured: Potency

Chain of Estrogen receptor (Homo sapiens) (P03372 whole entry, looked up): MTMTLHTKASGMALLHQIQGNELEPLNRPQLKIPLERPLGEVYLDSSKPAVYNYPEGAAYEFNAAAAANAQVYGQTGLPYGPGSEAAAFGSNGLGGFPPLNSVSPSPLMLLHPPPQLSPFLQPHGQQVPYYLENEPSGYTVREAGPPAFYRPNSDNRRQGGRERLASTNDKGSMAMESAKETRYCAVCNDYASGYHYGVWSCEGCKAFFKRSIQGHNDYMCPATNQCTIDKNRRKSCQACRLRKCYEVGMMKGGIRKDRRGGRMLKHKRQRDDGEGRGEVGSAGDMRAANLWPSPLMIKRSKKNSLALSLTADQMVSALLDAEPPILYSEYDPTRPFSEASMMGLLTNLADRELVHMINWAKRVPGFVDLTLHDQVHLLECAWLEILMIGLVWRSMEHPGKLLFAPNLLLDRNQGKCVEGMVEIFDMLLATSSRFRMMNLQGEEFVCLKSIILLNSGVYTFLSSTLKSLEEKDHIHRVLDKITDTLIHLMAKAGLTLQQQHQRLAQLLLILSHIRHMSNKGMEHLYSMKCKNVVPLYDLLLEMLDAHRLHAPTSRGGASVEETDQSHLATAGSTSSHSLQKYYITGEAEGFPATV
Chain of Peroxisome proliferator-activated receptor gamma (Homo sapiens) (P37231 whole entry, looked up): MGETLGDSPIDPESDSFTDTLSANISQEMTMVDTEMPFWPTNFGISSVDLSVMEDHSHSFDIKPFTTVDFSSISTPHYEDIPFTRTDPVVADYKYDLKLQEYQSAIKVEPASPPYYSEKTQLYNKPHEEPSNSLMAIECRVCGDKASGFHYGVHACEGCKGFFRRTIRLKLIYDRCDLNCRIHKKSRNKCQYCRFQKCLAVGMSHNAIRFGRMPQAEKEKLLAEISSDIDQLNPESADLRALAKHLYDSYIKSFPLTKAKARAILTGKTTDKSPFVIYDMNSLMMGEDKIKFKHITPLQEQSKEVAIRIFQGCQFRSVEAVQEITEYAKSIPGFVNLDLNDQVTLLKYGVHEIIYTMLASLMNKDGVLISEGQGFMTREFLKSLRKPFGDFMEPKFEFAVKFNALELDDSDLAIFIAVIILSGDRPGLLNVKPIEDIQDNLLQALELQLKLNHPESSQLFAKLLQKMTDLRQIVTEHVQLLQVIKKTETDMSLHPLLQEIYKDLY
Chain of Aromatase (Homo sapiens) (P11511 whole entry, looked up): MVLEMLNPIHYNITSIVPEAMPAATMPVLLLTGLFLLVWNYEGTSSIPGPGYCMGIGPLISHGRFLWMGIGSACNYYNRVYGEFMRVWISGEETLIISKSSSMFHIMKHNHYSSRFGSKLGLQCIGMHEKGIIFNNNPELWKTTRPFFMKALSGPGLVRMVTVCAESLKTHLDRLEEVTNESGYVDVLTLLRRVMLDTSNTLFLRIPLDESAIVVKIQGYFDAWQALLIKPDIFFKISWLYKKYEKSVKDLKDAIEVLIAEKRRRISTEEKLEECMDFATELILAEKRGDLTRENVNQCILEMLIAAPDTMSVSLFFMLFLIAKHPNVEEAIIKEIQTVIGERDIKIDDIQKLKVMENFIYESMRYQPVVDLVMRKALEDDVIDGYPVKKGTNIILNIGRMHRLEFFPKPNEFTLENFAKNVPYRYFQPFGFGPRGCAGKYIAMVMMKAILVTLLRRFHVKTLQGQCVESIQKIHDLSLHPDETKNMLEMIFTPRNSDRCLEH
Chain of Aryl hydrocarbon receptor (Homo sapiens) (P35869 whole entry, looked up): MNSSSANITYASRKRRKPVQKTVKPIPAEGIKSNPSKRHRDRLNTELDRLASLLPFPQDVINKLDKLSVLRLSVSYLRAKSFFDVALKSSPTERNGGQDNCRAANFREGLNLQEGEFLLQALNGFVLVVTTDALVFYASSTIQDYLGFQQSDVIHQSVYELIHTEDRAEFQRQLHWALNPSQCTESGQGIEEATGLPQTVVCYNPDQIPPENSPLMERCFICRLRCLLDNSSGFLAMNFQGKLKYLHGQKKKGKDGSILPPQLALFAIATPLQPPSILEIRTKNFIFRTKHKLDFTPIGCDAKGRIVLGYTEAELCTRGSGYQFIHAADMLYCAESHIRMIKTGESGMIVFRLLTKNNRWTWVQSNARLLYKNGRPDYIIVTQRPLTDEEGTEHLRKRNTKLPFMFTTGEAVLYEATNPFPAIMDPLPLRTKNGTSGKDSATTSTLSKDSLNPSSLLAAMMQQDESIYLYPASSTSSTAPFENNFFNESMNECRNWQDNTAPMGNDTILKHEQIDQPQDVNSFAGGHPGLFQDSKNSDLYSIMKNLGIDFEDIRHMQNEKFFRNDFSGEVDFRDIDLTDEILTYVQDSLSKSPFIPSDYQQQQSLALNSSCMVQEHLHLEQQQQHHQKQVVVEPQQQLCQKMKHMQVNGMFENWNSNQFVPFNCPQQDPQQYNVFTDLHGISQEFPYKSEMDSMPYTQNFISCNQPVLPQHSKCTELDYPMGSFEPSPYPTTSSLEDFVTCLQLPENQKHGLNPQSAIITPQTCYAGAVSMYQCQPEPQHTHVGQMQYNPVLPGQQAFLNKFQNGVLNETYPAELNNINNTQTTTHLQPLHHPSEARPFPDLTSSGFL

O=C1c2ccccc2-c2n[nH]c3cccc1c23
inactive: [2] | [3] | [4] | Aromatase (Homo sapiens)
active: [1] 11.9 µM

CCCCC[C@H](O)/C=C/[C@@H]1[C@@H](C/C=C\CCCC(=O)O)[C@@H](O)C[C@H]1O
active: [4] 29.8 µM
inactive: [5] | [3] | [6] | Aromatase (Homo sapiens) | [7] | [8] | [9] | [10]

O=C(O)[C@H]1CN(C/C=C/P(=O)(O)O)CCN1
inactive: [1] | [2] | [3] | [6] | Aromatase (Homo sapiens) | [7] | [9]

Cc1cc(C(=O)NCCc2ccc(S(=O)(=O)NC(=O)NN3CCCCCC3)cc2)no1
inactive: [5] | [2] | [3] | [6] | Aromatase (Homo sapiens) | [7] | [9] | [10]

CC(C)(Oc1ccc(C2CCCc3ccccc32)cc1)C(=O)O (stereo not drawn)
active: [4] 18.8 µM | [10] 2.39 µM
inactive: [1] | [2] | [11] | [3] | [12] | [13] | [6] | Aromatase (Homo sapiens) | [7] | [8] | [9]

CCCCCCCC1CCC(=O)O1 (stereo not drawn)
inactive: [2] | [8]

C=C1[C@H](CO)[C@@H](O)C[C@@H]1n1cnc2c(=O)[nH]c(N)nc21
inactive: [3] | [6] | Aromatase (Homo sapiens) | [7] | [8] | [9] | [10]

CCCn1c(=O)[nH]c(=O)c2[nH]cnc21
inactive: [3] | [6] | [9]

CCC1OC(=O)C[C@@H](O)[C@H](C)[C@@H](O[C@@H]2O[C@H](C)C[C@H](N(C)C)[C@H]2O)[C@@H](CC=O)C[C@@H](C)C(=O)/C=C/[C@]2(C)OC2C1C (stereo partly drawn)
active: [11] 16.9 µM [inconclusive] | Aromatase (Homo sapiens) 26.6 µM | [7] 21.1 µM | [9] 21.1 µM
inactive: [3] | [12] | [8]

O=C(CCN1CCC(c2ccccc2)C1)c1ccc2c(c1)OCCO2 (stereo not drawn)
inactive: [11] | [3] | [12] | [4] | [13] | [6] | [8] | [9] | [10] | [14] | [15]
active: [1] 26.6 µM | [16] 13.3 µM

CC1(C)S[C@@H]2[C@H](NC(=O)[C@@H](NC(=O)N3CCNC3=O)c3ccccc3)C(=O)N2[C@H]1C(=O)O
inactive: [11] | [3] | [12] | [4] | [13] | [6] | Aromatase (Homo sapiens) | [7] | [8] | [9] | [10]

O=C1CCC/C=C\CCCCCCCCCC1
active: Aromatase (Homo sapiens) 30.6 µM
inactive: [2] | [3] | [6] | [7] | [8] | [9] | [14] | [17] | [15] | [16]

CC(C)CCC[C@@H](C)[C@H]1CC[C@H]2[C@@H]3CC[C@@H]4C[C@H](O)CC[C@]4(C)[C@H]3CC[C@]12C
inactive: [2] | [11] | [3] | [12] | [4] | [13] | [6] | Aromatase (Homo sapiens) | [7] | [9] | [10]

CC/C(=C(/CC)c1ccc(OP(=O)(O)O)cc1)c1ccc(OP(=O)(O)O)cc1
inactive: [1] | [2] | [6] | Aromatase (Homo sapiens) | [7] | [8] | [9] | [10]

C=C1C(=C/C=C2\CCC[C@]3(C)[C@@H]([C@H](C)CCCC(C)C)CC[C@@H]23)C[C@@H](O)C[C@@H]1O
inactive: Aromatase (Homo sapiens) | [7] | [9]
